IDE exosite inh – exo-site inhibitors of human IDE, primary screen, biochemical, fluorescence anisotropy, probe displacement; Insulin-degrading enzyme (Homo sapiens), P14735; purified IDE, FL-6b probe fluorescence polarization; active compounds read low; z-score at 20 µM; 17,000 compounds, 6.3% hits; AID 1259349, 2017;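 active means z-score of -3 or lower, meaning strong loss of probe binding signal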;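 further: His-tagged human IDE residues 42-1019 made in E. coli with 30 nM FL-6b probe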
* = called active by the depositor. Shown is part of a subset that was picked to be rich in hits.

SMILES | IDE exosite inh
CN(C[C@H]1[C@@H](c2ccc(C3=CCCC3)cc2)[C@@H](CO)N1CCC(F)(F)F)S(C)(=O)=O | -0.767
CN1C(=O)c2cc(NC(=O)Nc3ccccc3Cl)ccc2OC[C@@H]2O[C@@H](CC(=O)NCCCN3CCOCC3)CC[C@H]21 | -1.04
CN(C)CC#Cc1ccc([C@H]2[C@H](CO)N3CCCCN(C(=O)C4CCC4)C[C@@H]23)cc1 | 2.31
CCCNC(=O)N1CC(=O)N2[C@@H](CO)[C@@H](c3ccc(C#Cc4cccc(F)c4)cc3)[C@@H]2C1 | 2.6
O=C1N[C@H](Cc2ccccc2)COCc2cnnn2CC[C@@H]1Cc1ccc(-c2ccccc2)cc1 | 1.16
COc1ccc2c3c([nH]c2c1)[C@H](CO)N(Cc1ccccc1F)CC31CN(CC2CC2)C1 | 0.833
CO[C@@H](CN(C)C(=O)c1ccc2c(c1)OCO2)[C@@H](C)CN([C@H](C)CO)S(=O)(=O)c1ccc(Cl)cc1 | -0.416
COCC#Cc1ccc([C@@H]2[C@@H](C#N)N(C(=O)NC3CCCC3)[C@@H]2CO)cc1 | 0.238
C[C@H]1CCCCO[C@H](CN(C)S(=O)(=O)c2cn(C)cn2)[C@@H](C)CN([C@@H](C)CO)C(=O)c2cc(N(C)C)ccc2O1 | 0.167
COCC(=O)N1CCCCN2[C@H](CO)[C@@H](c3ccc(C#Cc4ccc(OC)cc4)cc3)[C@@H]2C1 | -1.38
COc1ccc(CN(C)C[C@H]2OCCCC[C@H](C)Oc3ccc(NC(=O)C4CCCCC4)cc3C(=O)N([C@@H](C)CO)C[C@H]2C)cc1 | 0.665
C[C@@H]1CN([C@H](C)CO)C(=O)CCCn2nncc2CO[C@H]1CN(C)C(=O)Nc1ccc(-c2cccs2)cc1 | -0.427
Cc1ccccc1-c1ccc([C@H]2[C@@H](CO)N3CCCCN(C(=O)CN4CCOCC4)C[C@H]23)cc1 | -9.85*
COc1cccc(CN2CCCCN3[C@H](CO)[C@H](c4ccc(-c5cccc(C#N)c5)cc4)[C@@H]3C2)c1 | 0.952
COc1ccccc1S(=O)(=O)N1CC[C@@H]2[C@H]1c1cc(-c3cccc(C#N)c3)ccc1N(C)[C@H]2CO | 2.23
Cc1ccccc1-c1ccc([C@H]2[C@@H](CO)N3CCCCN(C(=O)Nc4ccc(F)cc4)C[C@H]23)cc1 | -7.12*
COCC(=O)N1[C@@H](C#N)[C@H](c2ccc(C#Cc3ccccc3F)cc2)[C@@H]1CO | -4.31*
O=S(=O)(c1ccc(Cl)cc1)N1[C@@H]2CNC[C@H]1C2c1ccc(-c2cccc(F)c2)cc1 (stereo not given in full) | 1.98
CCC(=O)N1CC(=O)N2[C@H](CO)[C@H](c3ccc(C#Cc4cccc(F)c4)cc3)[C@H]2C1 | -3.99*
COc1cccc(-c2ccc([C@@H]3[C@@H](CO)N4C(=O)CN(C(=O)C5CCC5)C[C@H]34)cc2)c1 | -4.34*
COc1ccccc1C#Cc1ccc([C@H]2[C@H](C#N)N(C(=O)C3CC3)[C@H]2CO)cc1 | -7.58*
COc1ccccc1NC(=O)N1CC(=O)N2[C@H](CO)[C@@H](c3ccc(-c4ccc(F)cc4)cc3)[C@H]2C1 | 1.14
COc1cccc(C#Cc2ccc([C@@H]3[C@H]4CN(C(=O)Cc5cccnc5)CC(=O)N4[C@H]3CO)cc2)c1 | -5*
N#C[C@@H]1N[C@@H](CO)[C@@H]1c1ccc(C2=CCCCC2)cc1 | 0.896
Cc1ccc(-c2ccc([C@@H]3[C@@H](CO)N4C(=O)CN(C(=O)CN5CCOCC5)C[C@H]34)cc2)cc1 | -2.26
SMILES | IDE exosite inh
CCS(=O)(=O)N1CCCCN2[C@H](C1)[C@@H](c1ccc(-c3ccccc3C)cc1)[C@@H]2CO | -8.77*
O=C(c1cnccn1)N1CC(=O)N2[C@H](CO)[C@@H](c3ccc(-c4ccc(F)cc4)cc3)[C@H]2C1 | 0.961
COCC#Cc1ccc([C@H]2[C@@H](CO)N3C(=O)CN(C(=O)C4CC4)C[C@H]23)cc1 | 2.06
COc1cccc(-c2ccc([C@@H]3[C@@H](CO)N4C(=O)CNC[C@H]34)cc2)c1 | -1.16
C/C=C/c1ccccc1[C@H]1[C@@H](C#N)N(C(=O)CN2CCOCC2)[C@H]1CO | -1.48
N#C[C@H]1[C@@H](c2ccc(-c3cccnc3)cc2)[C@@H](CO)N1C(=O)C1CCOCC1 | -3.04*
N#C[C@H]1[C@@H](c2ccccc2)[C@H](CO)N1C(=O)c1cc(Cl)cc(Cl)c1 | -0.55
CCN1CC(=O)N2[C@H](C1)[C@@H](c1ccc(-c3ccccc3F)cc1)[C@@H]2CO | -2.61
C/C=C/c1ccccc1[C@@H]1[C@@H](CO)N(C(=O)c2cccnc2)[C@H]1C#N | -0.621
O=C(C1CCOCC1)N1CC(=O)N2[C@@H](CO)[C@@H](c3ccc(C#CC4CCCCC4)cc3)[C@@H]2C1 | 0.432
COc1ccc(C#Cc2ccc([C@@H]3[C@H](CO)N4CCCCN(C(=O)Nc5ccccc5)C[C@@H]34)cc2)cc1 | 4.01
CN1C(=O)c2cc(NC(=O)Nc3ccc(Cl)cc3)ccc2OC[C@H]2O[C@@H](CC(=O)NCCN3CCCCC3)CC[C@H]21 | 0.0604
O=C1CN(S(=O)(=O)Cc2ccccc2)C[C@H]2[C@@H](c3ccc(C#Cc4ccc(F)cc4)cc3)[C@@H](CO)N12 | -1.37
C[C@@H]1CN([C@H](C)CO)C(=O)c2cc(N(C)C)ccc2O[C@H]1CN(C)Cc1ccc(Oc2ccccc2)cc1 | -0.227
